Measured values taken from PubChem BioAssay (NCATS).
Records with an inconclusive call do not appear. Unmarked numbers belong to inactive results. The source made the active and inactive calls. Calls follow the shape of the dose curve; as a rule, active = well fitted cell-killing curve with a large enough effect; inconclusive = small, poorly fitted or top-dose-only effect; inactive = flat fitted curve, though single readings scatter.

Test: Cell Viability - LYMP2-007 (AID 979);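 also: cells exposed to compound for 24 h before reading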;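 as to activity change, negative = cytotoxicity: 0% = DMSO only and the negative end = 92 µM tetraoctylammonium bromide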
Conditions: LYMP2-007 lymphoblastoid cell viability; series mostly up to 92.2 µM; activity change, negative = cytotoxicity: at the top concentration
How it was run: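 qHTS cytotoxicity: 2500 cells/well, 5 hr 37 C settle, compound 24 hr 37 C, CellTiter-Glo 30 min RT, luminescence. Decrease in ATP = toxicity. AC50 by standard Hill equation; tetraoctylammonium bromide positive control.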
Also: nearly all actives have a fitted effect of over 60% in size.
Potency is read from the fitted curve at half-maximal effect.

| Structure (SMILES) | activity change, negative = cytotoxicity [%] | Potency |
| --- | --- | --- |
| CCCN(CCC)C(=O)SCC | 7.37 | – |
| COc1ccc2nc(N)sc2c1 | 1.74 | – |
| ClCCCl | -3.87 | – |
| CCC(O)OC(O)CC (configuration not stated) | – | inactive |
| C=Cc1ccccc1Cl | 0.582 | – |
| c1ccc2c(c1)c1cccc3ccc4cccc2c4c31 | -1.69 | – |
| Cc1cccc([N+](=O)[O-])c1C | 15.8 | – |
| CCCCCCCCO | -0.803 | – |
| CC(C)=CCCC(C)CCO (configuration not stated) | -12.3 | – |
| O=[N+]([O-])c1cccc(Cl)c1Cl | 0.389 | – |
| CCO[Si](CCCN)(OCC)OCC | 2.67 | – |
| Clc1cc(Cl)c(Cl)cc1Cl | -5.69 | – |
| CCO | 0.578 | – |
| C=CC(=O)OCCOCCOCCOCCOC(=O)C=C | – | 20 µM (active) |
| Clc1cc(Cl)c(Cl)c(Cl)c1Cl | -5.43 | – |
| CCCCC(CC)CN (configuration not stated) | – | inactive |
| O=NO | – | inactive |
| c1ccc2c(c1)[nH]c1ccccc12 | 7.02 | – |
| OCCNCCO | 1.8 | – |
| Nc1ccc(Cl)cc1Cl | -3.18 | – |
| CCC(C)c1ccccc1O (configuration not stated) | – | inactive |
| CC1=CC(C)(C)Nc2ccccc21 | – | inactive |
| CN(C)C=O | – | inactive |
| Cc1ccc(N)c([N+](=O)[O-])c1 | -4.13 | – |
| CCCCOCCO | – | inactive |
| CC(=O)OC/C=C(\C)CCC=C(C)C | -11.6 | – |

Test: Cell Viability - LYMP2-008 (AID 980);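 as to activity change, negative = cytotoxicity: cells exposed to compound for 24 h at 37 °C; % is scaled to controls: 0 for no effect and ±100 for the full control effect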
Conditions: LYMP2-008 lymphoblastoid cell viability, qHTS; series mostly up to 92.2 µM; activity change, negative = cytotoxicity: at the top concentration
How it was run: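 Luminescent ATP read-out (CellTiter-Glo, 30 min RT) after 24 hr compound exposure at 37 C of human lymphoblastoid cells in complete medium. Decrease in ATP taken as cytotoxicity; AC50 derived by standard Hill fit of qHTS concentration-response data.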

| Structure (SMILES) | activity change, negative = cytotoxicity [%] | Potency |
| --- | --- | --- |
| CCCN(CCC)C(=O)SCC | -2.1 | – |
| COc1ccc2nc(N)sc2c1 | -4.49 | – |
| ClCCCl | -1.16 | – |
| CCC(O)OC(O)CC (configuration not stated) | – | inactive |
| C=Cc1ccccc1Cl | 10.1 | – |
| c1ccc2c(c1)c1cccc3ccc4cccc2c4c31 | -11.8 | – |
| Cc1cccc([N+](=O)[O-])c1C | -4.34 | – |
| CCCCCCCCO | 2.96 | – |
| CC(C)=CCCC(C)CCO (configuration not stated) | -9.62 | – |
| O=[N+]([O-])c1cccc(Cl)c1Cl | -3.59 | – |
| CCO[Si](CCCN)(OCC)OCC | -2.87 | – |
| Clc1cc(Cl)c(Cl)cc1Cl | 5.48 | – |
| CCO | 3.74 | – |
| C=CC(=O)OCCOCCOCCOCCOC(=O)C=C | – | 25.1 µM (active) |
| Clc1cc(Cl)c(Cl)c(Cl)c1Cl | 1.45 | – |
| CCCCC(CC)CN (configuration not stated) | – | inactive |
| O=NO | – | inactive |
| c1ccc2c(c1)[nH]c1ccccc12 | 5.27 | – |
| OCCNCCO | -18.3 | – |
| Nc1ccc(Cl)cc1Cl | -7.72 | – |
| CCC(C)c1ccccc1O (configuration not stated) | – | inactive |
| CC1=CC(C)(C)Nc2ccccc21 | – | inactive |
| CN(C)C=O | – | inactive |
| Cc1ccc(N)c([N+](=O)[O-])c1 | -4.42 | – |
| CCCCOCCO | – | inactive |
| CC(=O)OC/C=C(\C)CCC=C(C)C | -7.74 | – |
